Screening data: PubChem BioAssay, several laboratories
GDH-TPI inh = GDH-TPI coupling enzyme inhibitors, primary screen, artefact control for M. tuberculosis FBA inhibitor project, biochemical, absorbance, full deck; actives 1.2% (n = 360,000); AID 588335, 2011; GDH-TPI coupled enzyme counterscreen, NADH absorbance; inhibition, % at 4.8 µM;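 also: 0% = DMSO wells and 100% = wells lacking the enzyme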
RecA intein inh = Mtb RecA intein splicing inhibitors, primary screen, biochemical, fluorescence, HTS; cell-free RecA intein splicing; inhibition, % (concentration not given with the values); Protein RecA (Mycobacterium tuberculosis (strain ATCC 25618 / H37Rv)), P9WHJ3; actives 0.75% (n = 290,000); in the data active = inhibition above about 30%;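 also: 0% = vehicle wells and 100% = reference inhibitor control wells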
Target sequence (P9WHJ3 whole entry, looked up): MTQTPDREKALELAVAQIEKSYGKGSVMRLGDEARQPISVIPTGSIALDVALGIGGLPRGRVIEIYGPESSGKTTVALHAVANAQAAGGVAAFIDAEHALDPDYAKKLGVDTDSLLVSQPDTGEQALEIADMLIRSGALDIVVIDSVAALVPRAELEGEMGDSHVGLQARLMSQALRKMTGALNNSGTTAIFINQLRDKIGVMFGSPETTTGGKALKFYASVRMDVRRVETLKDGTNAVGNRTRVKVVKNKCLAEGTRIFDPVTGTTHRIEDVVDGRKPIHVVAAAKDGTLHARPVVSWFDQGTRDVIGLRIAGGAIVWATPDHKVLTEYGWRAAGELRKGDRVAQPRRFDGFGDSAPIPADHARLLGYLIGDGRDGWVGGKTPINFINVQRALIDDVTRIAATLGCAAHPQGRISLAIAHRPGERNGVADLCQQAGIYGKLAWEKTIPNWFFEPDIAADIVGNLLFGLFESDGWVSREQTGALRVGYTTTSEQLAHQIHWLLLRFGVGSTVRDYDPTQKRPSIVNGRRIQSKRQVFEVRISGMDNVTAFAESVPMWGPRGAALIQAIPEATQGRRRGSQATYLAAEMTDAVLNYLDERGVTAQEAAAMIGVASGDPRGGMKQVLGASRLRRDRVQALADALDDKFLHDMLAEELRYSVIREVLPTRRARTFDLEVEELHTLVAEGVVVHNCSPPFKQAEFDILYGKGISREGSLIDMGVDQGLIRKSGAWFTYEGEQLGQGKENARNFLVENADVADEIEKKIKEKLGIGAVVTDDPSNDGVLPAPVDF
FBA Mtb inh = Mtb FBA enzyme inhibitors, primary screen, biochemical, fluorescence, strain H37Rv | AID 588726, 2011 | inhibition, % at 1 µM | purified M. tuberculosis FBA, fluorescence read-out | Fructose-bisphosphate aldolase (Mycobacterium tuberculosis (strain ATCC 25618 / H37Rv)), … | actives 2.3% (n = 360,000); in the data active = inhibition above about 27%;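 also: 0% = vehicle and 100% = reference inhibitor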
CCHF vOTU inh = CCHFV vOTU protease inhibitors, primary screen, biochemical, Pep-AMC substrate, fluorescence; Crimean-Congo hemorrhagic fever virus L polyprotein viral ovarian tumor (vOTU) protease …; AID 651958, 2012; inhibition, % at 11.5 µM; actives 0.55% (n = 370,000); also: 0% = vehicle wells with enzyme and 100% = no enzyme wells
* = called active by the depositor; i = inactive; x = no result given; + = active, no number. Hits are enriched below; roughly 4.2% of the tested compounds scored in any of these assays. Rule as the data show it, unless noted: active = inhibition above about 30%; inactive = the rest.

SMILES	GDH-TPI inh	RecA intein inh	FBA Mtb inh	CCHF vOTU inh
O=C(Nc1ccccc1)c1ccc(-c2ccccc2)s1	-9	-1	-1	6
COc1ccc(CCn2cnc3c([nH]c4ccccc43)c2=O)cc1	-6	-3	6	-4
COc1cccc(COC(=O)C(Cc2ccccc2)NC(=O)c2ccco2)c1 (centres undefined)	-2	x	-2	6
C=CCn1c(SCC(=O)Nc2ccc(F)cc2F)nnc1-c1cnccn1	-1	-3	-7	-1
O=C(NCc1cccc2ccccc12)C1CCCN(c2nc3ccccc3o2)C1 (centres undefined)	x	x	x	1
COc1cccc(C(=O)Nc2ccc(-c3nnc(-c4ccco4)o3)cc2)c1	16	1	1	-3
Clc1cccc(Cl)c1/C=C/c1nc2ccccc2[nH]1	15	16	138*	x
Cc1sc2nc(C)n(/N=C/N(C)C)c(=O)c2c1C	10	-1	-4	-2
CC1CCCC(NC(=O)NC(=O)CCl)C1C (centres undefined)	-3	48*	2	3
COc1cccc(C(=O)NCCCNc2nc3cc(C)cc(C)c3cc2C#N)c1	-1	x	9	-4
CCn1cc(/C=C(\NC(=O)c2ccc(OC)cc2)C(=O)N2CCOCC2)c2ccccc21	38*	-5	3	16
NC(=NCc1ccccc1)NC(=O)OCc1ccccc1	x	x	x	3
Cn1c(O)c(N=NC(=O)CNC(=O)c2cccnc2)c2ccccc21	39*	-1	0	10
Cc1cccc(NC(=O)[C@@H]2CC(=O)O[C@@H]2c2ccccc2)c1C	x	x	x	-3
COc1cc2c(cc1OC)-c1cc(Nc3ccc4c(c3)OCCO4)nc(=O)n1CC2	36*	2	3	16
Cc1c(O)ccc2cc(S(=O)(=O)c3ccccc3)c(=O)oc12	3	i	+	-361
COc1ccccc1N1CCN(C(c2cc3ccc(C)cc3[nH]c2=O)c2nnnn2C2CCCC2)CC1 (centres undefined)	34*	-2	4	5
O=c1[nH]c(=S)n(-c2ccc(F)cc2)c(O)c1/C=N/N1CCOCC1	31*	-4	-1	-8
CCOC(=O)/C(C#N)=C1/C=CN(c2ccccc2)C=N1	38*	1	0	14
C/C(=N\Nc1cccc(C(=O)O)c1)c1cc2ccccc2o1	48*	x	-2	20
CCOC(=O)CSc1ccc(-c2nc3cc(C)c(C)cc3[nH]2)cn1	23	2	24	-11
CCn1c(SCC(=O)Nc2ccc(C(N)=O)cc2)nc2sc(C)c(C)c2c1=O	x	x	x	24
COc1ccc([N+](=O)[O-])cc1N(CC(O)CN1C(=O)NC(C)(C)C1=O)S(=O)(=O)c1ccc(C)cc1 (centres undefined)	10	x	-2	13
COc1cc(/C=N/NC(=O)/C(=C/c2ccccc2)CCO)ccc1O	39*	-3	-1	9
COc1ccc(Cl)cc1C(=O)OCC(=O)c1ccc[nH]1	11	x	4	-4
SMILES	GDH-TPI inh	RecA intein inh	FBA Mtb inh	CCHF vOTU inh
CCCCn1c(NC(=O)c2ccccc2Cl)c(C#N)c2nc3ccccc3nc21	4	27	26	9
Cc1[nH]n2c(=O)c3c(nc2c1-c1ccc(Cl)cc1)CCC3	11	-1	6	x
CCOc1cc(/C=N/N=C2/NC(=O)C(CC(=O)O)S2)ccc1OCc1ccc(Cl)cc1Cl (centres undefined)	28	8	0	x
C[C@H]1[C@H](c2ccccc2)Oc2cccc(N3CCCC3)c2S(=O)(=O)N1Cc1cccc(F)c1	x	x	x	-9
Nc1nc(NCCOCCO)nc(NCC2CCCO2)c1[N+](=O)[O-] (centres undefined)	43*	-1	-1	0
Cc1cc(C)cc(Cn2c3ccc(NC(=O)NCc4ccccc4)cc3c(=O)n2C)c1	-8	x	172*	-109
c1ccc(-c2ccc(CNC3CC3)cc2)cc1	-2	2	0	-9
CCN(CC)CCCN(Cc1cc2cc3c(cc2[nH]c1=O)OCO3)C(=O)Nc1ccccc1OC	32*	8	12	-15
COc1ccccc1CNC(=O)C(=O)c1cn(CC(=O)N2CCCC2)c2ccccc12	14	0	-1	10
CCn1cc(/C=C(\NC(=O)c2cc(OC)c(OC)c(OC)c2)C(=O)N2CCOCC2)c2ccccc21	31*	x	0	0
CC1=CS/C(=C(/C#N)C(=O)NCc2ccco2)N1c1ccccc1	51*	-5	-1	11
CCC(=O)Nc1c(C#N)c2nc3ccccc3nc2n1C1CCCCC1	-10	7	11	-7
CN(C)CCCNCC(=O)c1c(-c2ccccc2)n(C)c2ccccc12	12	4	3	-9
COC(=O)c1ccc(Oc2c(C(F)(F)F)oc3c(CN4CCN(C)CC4)c(O)ccc3c2=O)cc1	16	-9	-1	5
COc1ccc2cc(C3=CCCCC3)ncc2c1	8	x	27*	-31
Cc1ccccc1CN1CCCCC(NC(=O)c2cc(-c3ccccc3)no2)C1=O (centres undefined)	x	x	x	5
COc1ccc(-c2nc(-c3ccccc3)nc(N3CCN(C)CC3)c2C#N)cc1	9	1	38*	0
O=C(COC(=O)c1ccncc1)c1ccc(Cl)c(Cl)c1	-2	2	7	-13
Cc1cc2c(C(F)(F)F)cc(=O)oc2c2c1NCCC2	6	x	0	10
CCOc1ccc(-n2c(O)c(C=Nc3ccc(N4CCOCC4)cc3)c(=O)[nH]c2=O)cc1	32*	-19	-1	10
CC(/C=C/C=C/c1ccccc1)=N/NC(=O)CNc1ccc(C)cc1	33*	4	-3	6
Cc1csc(=O)n1CC(=O)Nc1ccc(C(C)C)cc1	-3	x	4	5
Nc1nc(NCCc2ccccc2)nc(NCc2ccccc2)c1[N+](=O)[O-]	20	0	-4	-10
CC(C)OC(=O)C1C2C=CC3(CN(Cc4cccs4)C(=O)C13)O2 (centres undefined)	-4	0	123*	14
Cc1nc(CNC(=O)CC2C(=O)NCCN2Cc2ccc(F)cc2)cs1 (centres undefined)	0	-4	4	0
COc1cccc(-n2c(C)cc(/C=C3\C(=N)N4N=C(CC(=O)N5CCOCC5)SC4=NC3=O)c2C)c1	31*	-10	-1	26
Cc1noc(C)c1NC(=O)Nc1ccc2c(c1)C(=O)N([C@H](C)CO)C[C@H](C)[C@@H](CN(C)C(=O)Nc1ccc3c(c1)OCO3)O2	4	x	3	-5
O=C1CS/C(=C/C(=O)c2ccccc2)N1	44*	0	-3	9
COCCNC(=O)c1c(N)n(/N=C/c2cccs2)c2nc3ccccc3nc12	17	-13	-9	3
CCc1cc(=O)oc2cc(OCC(=O)NCC3CCC(C(=O)O)CC3)ccc12 (centres undefined)	19	-1	28*	-4
